Data published in PubChem BioAssay.
Values joined by “and” are separate entries in the source; they are usually repeats but may differ in a detail not shown here. Equal values may be shown once. Inconclusive results are not listed. Active and inactive are the calls of the source.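 How the source made its calls, unless noted: active means compounds whose cell count with miR-34 switched on is under 0.7 times the count with it off; inactive means the rest.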

What was measured:
[1] = liver-stage malaria parasite growth inhibition, primary screen, cell-based, HepG2, luciferase luminescence, HepG2 viability (AID 624349; in the data active means parasite load remaining mostly below about 12%, no sharp cut-off; inactive means mostly above about 10%;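 further: 100% = mean of DMSO negative control wells on the same plate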); conditions: P. berghei liver stage in HepG2, luciferase luminescence, concentration not given here; parasite load remaining: stronger effect = lower value; viability: measured here: HepG2 viability without parasites
[2] = stimulators of nuclear beta-catenin in C2C12, primary screen, imaging, WNT3A-conditioned medium, mouse C2C12, NPC library (AID 1117326; in the data active means nuclear beta-catenin stimulation mostly above about 4.2%, no sharp cut-off; inactive means mostly below about 10%); conditions: stronger effect = higher value
[3] = stimulators of insulin release from INS-1E, primary screen, cell-based, 5 mM glucose, NPC library (AID 1117329;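 active means compound raises insulin release from rat beta cells at 5 mM glucose, no numeric limit stated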); conditions: rat INS-1E insulin secretion, at 10 µM, stronger effect = higher value
[4] = growth inhibition of GSK3B-pretreated HCT116 cells – cell-based, CellTiter-Glo, 0.2 to 20 µM (AID 1117336;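 active means compounds lowering colon cancer cell viability after pretreatment blocking the GSK3B kinase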); conditions: HCT116 viability after GSK3B inhibitor, at 20 µM, stronger effect = higher value
[5] = inhibition of endothelial tube formation, primary screen, imaging, VEGF stimulated, CD31 staining, tube area, NPC library (AID 1117340;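 active means compound that reduces growth-factor-driven endothelial tube area in a mixed cell culture, no cutoff stated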); conditions: VEGF-stimulated ADSC/ECFC co-culture, at 10 µM, stronger effect = higher value
[6] = glucagon-like peptide 1 release enhancers, primary assay, NCI-H716 cell line, NPC library (AID 1117341;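 active means compound raises GLP1 secretion from the human gut endocrine cells, with no numeric limit stated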); conditions: NCI-H716 cells, at 10 µM, stronger effect = higher value
[7] = HCT116 colon cancer cell growth inhibition, primary screen, CellTiter-Glo luminescence, NPC library (AID 1117342;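 active means compounds that lower survival of HCT116 colon cancer cells in the luminescence readout, no numeric limit stated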); conditions: at 20 µM (top of the series)
[8] = CellTiter-Glo luminescent readout of SW480 viability loss, NPC library primary (AID 1117343;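 active means compounds that lower viability of the colon cancer cells in the luminescence readout, with no numeric limit stated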); conditions: CellTiter-Glo luminescence; at 20 µM (top of the series) unless noted
[9] = decreased DLD-1 cellular survival, CellTiter-Glo luminescent readout, NPC compound collection, primary HTS (AID 1117346;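 active means compounds that lower survival of DLD-1 colon cancer cells in the luminescence readout, no cutoff given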); conditions: DLD-1 viability, CellTiter-Glo luminescence; at 20 µM (top of the series)
[10] = sensitizers of A549 cells to miR-34 induction, primary screen, imaging, A549 dox-inducible miR-34, nuclei and caspase counts (AID 1347080); conditions: A549 miR-34 inducible, Hoechst nuclei count, 48 h
[11] = viability rescue of complex I mutant cybrids, primary screen, cell-based, galactose medium, ATP luminescence (AID 1645843;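 active means z-score of at least 1.8 in each of two replicates, scored against plate mean and spread of sample wells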;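 further: positive z means more ATP and so rescue of galactose-driven cybrid death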); conditions: complex I mutant cybrid cells, 72 h, stronger effect = higher value
[12] = survival rescue of mitochondrial mutant cells in low glucose, primary screen, MELAS cybrids, Rieske KO mouse fibroblasts, CellTiter-Glo (AID 1508586;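 active means mean z-score across replicates of 1.96 or higher in either the MELAS or the Rieske mutant cell line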;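 further: z relative to plate mean and SD of compound and empty wells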)
[13] = biological target: ATP-dependent translocase ABCB1 (Homo sapiens) (UniProt P08183); test: MDR1 (ABCB1) efflux transporter inhibition, cell-based (AID 377; in the data active means fluorescence slope change above about 50%); conditions: MDR1-expressing cells, fluorescent substrate accumulation slope; stronger effect = higher value; concentration not given here
[14] = hESC survival regulators, cell-based (AID 493140; call rule not given here;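 further: cells exposed to compounds for four days before counting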); conditions: human embryonic stem cell survival screen; stronger effect = higher value
[15] = biological target: NAD(+) hydrolase SARM1 (Homo sapiens) (UniProt Q6SZW1); test: SARM1 TIR NADase inhibitors, cell lysate, NAD-Glo luminescence (AID 1508614;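 active means compound whose remaining NAD level is above about 45 nM, limit read from the data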); conditions: SAM-TIR HEK293T lysate NADase, at 1 µM, stronger effect = higher value
[16] = biological target: Mitogen-activated protein kinase 7 (Homo sapiens) (UniProt Q13164); test: ERK5 transactivation activators in reporter cells, primary screen, cell-based, HTS (AID 1508626;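 active means luciferase signal above three times the same-plate solvent-only control wells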;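 further: luciferase driven by Gal4-ERK5 fusion binding five Gal4 sites before minimal TATA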); conditions: HeLa Gal4-ERK5 transactivation, 18 h, at 5 µM, stronger effect = higher value
[17] = stronger effect = lower value, cell number ratio, induced over uninduced
[18] = measured here: relative caspase fold change +Dox/-Dox
[19] = measured here: total cells with miR-34 induction, stronger effect = lower value
[20] = measured here: total cells without miR-34 induction
[21] = MELAS cybrid survival, CellTiter-Glo 48 h, stronger effect = higher value
[22] = Rieske KO mouse fibroblast survival, CellTiter-Glo 72 h

ATP-dependent translocase ABCB1 (Homo sapiens), sequence (P08183 whole entry, looked up): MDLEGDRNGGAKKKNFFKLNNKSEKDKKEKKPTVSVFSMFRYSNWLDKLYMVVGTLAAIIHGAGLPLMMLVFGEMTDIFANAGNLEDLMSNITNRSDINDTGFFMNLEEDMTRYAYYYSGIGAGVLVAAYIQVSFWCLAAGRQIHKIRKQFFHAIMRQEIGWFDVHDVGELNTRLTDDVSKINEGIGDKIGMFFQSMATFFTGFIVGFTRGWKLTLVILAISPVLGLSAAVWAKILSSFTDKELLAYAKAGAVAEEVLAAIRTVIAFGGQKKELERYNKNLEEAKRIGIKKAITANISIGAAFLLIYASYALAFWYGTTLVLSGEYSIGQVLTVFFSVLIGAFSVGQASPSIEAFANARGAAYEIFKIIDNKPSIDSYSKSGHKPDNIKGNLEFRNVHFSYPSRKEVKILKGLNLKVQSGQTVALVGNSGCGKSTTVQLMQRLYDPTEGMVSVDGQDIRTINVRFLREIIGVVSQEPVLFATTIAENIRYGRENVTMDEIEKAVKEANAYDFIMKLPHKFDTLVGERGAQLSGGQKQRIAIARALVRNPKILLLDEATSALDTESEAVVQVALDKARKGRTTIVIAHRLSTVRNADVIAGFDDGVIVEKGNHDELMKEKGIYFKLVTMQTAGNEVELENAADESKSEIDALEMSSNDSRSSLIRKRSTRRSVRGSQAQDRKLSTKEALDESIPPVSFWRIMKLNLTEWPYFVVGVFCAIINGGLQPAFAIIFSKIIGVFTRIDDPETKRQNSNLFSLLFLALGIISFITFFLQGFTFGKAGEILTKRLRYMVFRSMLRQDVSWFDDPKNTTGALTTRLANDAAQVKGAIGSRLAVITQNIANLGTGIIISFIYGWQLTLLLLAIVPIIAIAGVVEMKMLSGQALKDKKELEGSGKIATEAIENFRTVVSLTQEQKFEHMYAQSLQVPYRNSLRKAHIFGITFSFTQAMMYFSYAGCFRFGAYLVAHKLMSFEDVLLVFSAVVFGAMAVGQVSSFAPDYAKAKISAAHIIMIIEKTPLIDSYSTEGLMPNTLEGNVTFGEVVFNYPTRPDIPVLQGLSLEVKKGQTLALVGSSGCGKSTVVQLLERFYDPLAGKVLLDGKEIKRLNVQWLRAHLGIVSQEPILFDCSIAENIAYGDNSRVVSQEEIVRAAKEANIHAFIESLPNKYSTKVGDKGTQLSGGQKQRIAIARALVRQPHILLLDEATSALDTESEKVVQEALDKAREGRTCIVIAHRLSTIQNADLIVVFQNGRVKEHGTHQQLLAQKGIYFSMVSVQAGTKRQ
NAD(+) hydrolase SARM1 (Homo sapiens), sequence (Q6SZW1 whole entry, looked up, the tested form may be a part): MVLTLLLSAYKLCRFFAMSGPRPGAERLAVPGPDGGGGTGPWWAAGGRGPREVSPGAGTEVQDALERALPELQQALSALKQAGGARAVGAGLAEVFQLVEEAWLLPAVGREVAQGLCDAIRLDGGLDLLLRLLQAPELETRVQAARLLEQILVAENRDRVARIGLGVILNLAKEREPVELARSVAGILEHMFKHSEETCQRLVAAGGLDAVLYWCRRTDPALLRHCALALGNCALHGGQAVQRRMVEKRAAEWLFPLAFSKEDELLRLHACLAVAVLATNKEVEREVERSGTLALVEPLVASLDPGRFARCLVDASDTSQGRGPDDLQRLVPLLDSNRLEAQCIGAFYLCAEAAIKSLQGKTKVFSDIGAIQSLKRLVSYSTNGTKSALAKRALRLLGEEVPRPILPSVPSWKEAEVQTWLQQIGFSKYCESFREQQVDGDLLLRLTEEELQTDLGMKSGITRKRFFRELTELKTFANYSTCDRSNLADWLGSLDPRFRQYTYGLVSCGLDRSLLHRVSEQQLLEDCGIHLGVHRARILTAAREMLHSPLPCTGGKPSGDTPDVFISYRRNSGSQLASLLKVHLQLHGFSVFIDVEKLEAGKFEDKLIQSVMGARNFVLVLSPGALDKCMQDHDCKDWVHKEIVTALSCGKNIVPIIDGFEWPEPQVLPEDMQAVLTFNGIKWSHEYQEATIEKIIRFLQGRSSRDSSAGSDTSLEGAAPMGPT
Mitogen-activated protein kinase 7 (Homo sapiens), sequence (Q13164 whole entry, looked up, the tested form may be a part): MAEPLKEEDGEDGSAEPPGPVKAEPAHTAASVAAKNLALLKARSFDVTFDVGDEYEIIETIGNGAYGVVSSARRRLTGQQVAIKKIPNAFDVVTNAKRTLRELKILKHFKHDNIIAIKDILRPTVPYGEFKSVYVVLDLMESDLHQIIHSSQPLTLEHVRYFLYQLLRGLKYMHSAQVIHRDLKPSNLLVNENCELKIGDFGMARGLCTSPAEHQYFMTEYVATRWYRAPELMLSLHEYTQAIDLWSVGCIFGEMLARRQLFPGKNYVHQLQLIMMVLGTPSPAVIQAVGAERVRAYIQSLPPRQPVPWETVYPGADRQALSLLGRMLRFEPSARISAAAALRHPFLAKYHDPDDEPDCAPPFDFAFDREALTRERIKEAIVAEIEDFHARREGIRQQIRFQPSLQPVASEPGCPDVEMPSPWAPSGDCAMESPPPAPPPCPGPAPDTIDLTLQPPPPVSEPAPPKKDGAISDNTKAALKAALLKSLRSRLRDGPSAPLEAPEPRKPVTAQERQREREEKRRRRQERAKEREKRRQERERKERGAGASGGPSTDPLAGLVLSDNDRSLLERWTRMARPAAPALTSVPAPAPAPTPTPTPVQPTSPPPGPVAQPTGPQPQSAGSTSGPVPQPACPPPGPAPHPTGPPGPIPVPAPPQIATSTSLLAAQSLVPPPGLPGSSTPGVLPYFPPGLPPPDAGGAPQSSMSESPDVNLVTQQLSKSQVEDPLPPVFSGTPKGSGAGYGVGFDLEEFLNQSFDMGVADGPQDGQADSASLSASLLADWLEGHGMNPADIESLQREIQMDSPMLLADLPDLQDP

COc1ccccc1Oc1c(NS(=O)(=O)c2ccc(C(C)(C)C)cc2)nc(-c2ncccn2)nc1OCCO
parasite load remaining [1]: 23% (inactive) | viability [1]: 71% | nuclear beta-catenin stimulation ([2]; at 10 µM): -2.1% (inactive) | nuclear beta-catenin stimulation ([2]; stimulation, at 2 µM): 0.8% | insulin secretion stimulation [3]: 7% (inactive) | viability decrease [4]: -5.8% (inactive) | tube area decrease [5]: 4.9% (inactive) | GLP1 secretion stimulation [6]: 0.2% (inactive) | inhibition of viability [7]: 12.9% (inactive) | viability decrease (inhibition) [8]: 81.4% (active) | viability decrease (inhibition) [9]: 16.8% (inactive) | fold change [10, 17]: 0.921 (inactive) and 0.93 (inactive) and 0.843 (inactive) | fold change [10, 18]: 1.38 and 0.578 and 1.32 | cell count [10, 19]: 8280 and 8370 and 9010 | cell count [10, 20]: 8980 and 9000 and 10700 | z-score [11]: 0.365 (inactive)

Cc1cc2c(OCC(CNC(C)(C)C)OC(=O)c3ccccc3)cccc2[nH]1 (stereo not drawn)
parasite load remaining [1]: 45.6% (inactive) | viability [1]: 114% | nuclear beta-catenin stimulation ([2]; at 10 µM): -0.6% (inactive) | nuclear beta-catenin stimulation ([2]; stimulation, at 2 µM): -2.3% | insulin secretion stimulation [3]: 38.9% (active) | viability decrease [4]: 8% (inactive) | tube area decrease [5]: -1.9% (inactive) | GLP1 secretion stimulation [6]: 8.9% (inactive) | inhibition of viability [7]: 30.9% (inactive) | viability decrease (inhibition) [8]: -10.4% (inactive) | viability decrease (inhibition) [9]: -25.2% (inactive) | fold change [10, 17]: 0.853 (inactive) | fold change [10, 18]: 1.26 | cell count [10, 19]: 9400 | cell count [10, 20]: 11000 | z-score [12, 21]: -0.871 (inactive) | z-score [12, 22]: -1.26 | z-score [11]: 0.13 (inactive)

Cc1c(-c2ccccc2)oc2c(C(=O)OCCN3CCCCC3)cccc2c1=O
fluorescence slope change [13]: 112% (active) | survival [14]: 21.4 (inactive) | parasite load remaining [1]: 46% (inactive) and 89.3% (inactive) | viability [1]: 49.7% and 89.5% | nuclear beta-catenin stimulation ([2]; at 10 µM): -2.4% (inactive) | nuclear beta-catenin stimulation ([2]; stimulation, at 2 µM): -1% | insulin secretion stimulation [3]: 2.9% (inactive) | viability decrease [4]: -5.1% (inactive) | tube area decrease [5]: 19.4% (inactive) | GLP1 secretion stimulation [6]: -5.1% (inactive) | inhibition of viability [7]: 5.5% (inactive) | viability decrease (inhibition) [8]: 4.4% (inactive) | viability decrease (inhibition) [9]: -0.8% (inactive) | fold change [10, 17]: 0.916 (inactive) and 1.06 (inactive) | fold change [10, 18]: 1.01 and 0.699 | cell count [10, 19]: 8120 and 9090 | cell count [10, 20]: 8860 and 8560 | z-score [12, 21]: -0.232 (inactive) and 0.0828 (inactive) | z-score [12, 22]: -0.166 and -0.00233

CC(C)(C)C(=O)OCOC(=O)[C@@H]1N2C(=O)[C@@H](NC(=O)[C@H](N)c3ccccc3)[C@H]2SC1(C)C
survival [14]: 8.83 (inactive) | parasite load remaining [1]: 105% (inactive) | viability [1]: 75% | nuclear beta-catenin stimulation ([2]; at 10 µM): -2.4% (inactive) | nuclear beta-catenin stimulation ([2]; stimulation, at 2 µM): -1.3% | insulin secretion stimulation [3]: 2.2% (inactive) | viability decrease [4]: -4.7% (inactive) | tube area decrease [5]: -15.2% (inactive) | GLP1 secretion stimulation [6]: 2.6% (inactive) | inhibition of viability [7]: -17.9% (inactive) | viability decrease (inhibition) [8]: 5.3% (inactive) | viability decrease (inhibition) [9]: -16.8% (inactive) | fold change [10, 17]: 0.926 (inactive) | fold change [10, 18]: 0.701 | cell count [10, 19]: 9310 | cell count [10, 20]: 10100 | z-score [12, 21]: -1.1 (inactive) | z-score [12, 22]: -0.251

C1CCN2C[C@@H]3C[C@@H](CN4CCCC[C@@H]34)[C@H]2C1
fluorescence slope change [13]: 10.6% (inactive) | parasite load remaining [1]: 47.2% (inactive) | viability [1]: 113% | nuclear beta-catenin stimulation ([2]; at 10 µM): -0.4% (inactive) | nuclear beta-catenin stimulation ([2]; stimulation, at 2 µM): -0.5% | insulin secretion stimulation [3]: 15.2% (inactive) | viability decrease [4]: 5.9% (inactive) | tube area decrease [5]: -8.8% (inactive) | GLP1 secretion stimulation [6]: 1.2% (inactive) | inhibition of viability [7]: 22.6% (inactive) | viability decrease (inhibition) [8]: 3.2% (inactive) | viability decrease (inhibition) [9]: 4.2% (inactive) | fold change [10, 17]: 0.853 (inactive) | fold change [10, 18]: 1.2 | cell count [10, 19]: 8930 | cell count [10, 20]: 10500 | remaining NAD [15]: 10 nM (inactive) | luciferase signal [16]: 60 AU (inactive)

C[C@]12CC[C@H]3[C@@H](CCC4=CC(=O)CC[C@@]43C)[C@@H]1CC[C@@H]2C(=O)CO
survival [14]: 2.75 (inactive) | parasite load remaining [1]: 95.4% (inactive) | viability [1]: 96.9% | nuclear beta-catenin stimulation ([2]; at 10 µM): 3.8% (inactive) | nuclear beta-catenin stimulation ([2]; stimulation, at 2 µM): 5.6% | insulin secretion stimulation [3]: 0.8% (inactive) | viability decrease [4]: -35.8% (inactive) | tube area decrease [5]: 34.3% (inactive) | GLP1 secretion stimulation [6]: 2.7% (inactive) | inhibition of viability [7]: 27.8% (inactive) | viability decrease (inhibition) [8]: 23.6% (inactive) | viability decrease (inhibition) [9]: 8.8% (inactive) | fold change [10, 17]: 0.793 (inactive) | fold change [10, 18]: 1.3 | cell count [10, 19]: 7560 | cell count [10, 20]: 9530 | z-score [12, 21]: -0.237 (inactive) | z-score [12, 22]: 0.173

C/C(=C(\CCOP(=O)(O)O)SC(=O)c1ccccc1)N(C=O)Cc1cnc(C)nc1N
survival [14]: 11 (inactive) | parasite load remaining [1]: 106% (inactive) | viability [1]: 102% | nuclear beta-catenin stimulation ([2]; at 10 µM): -2.6% (inactive) | nuclear beta-catenin stimulation ([2]; stimulation, at 2 µM): -0.9% | insulin secretion stimulation [3]: 1.6% (inactive) | viability decrease [4]: -1.5% (inactive) | tube area decrease [5]: -4.8% (inactive) | GLP1 secretion stimulation [6]: -2.7% (inactive) | inhibition of viability [7]: 4.6% (inactive) | viability decrease (inhibition) [8]: -2.1% (inactive) | viability decrease (inhibition) [9]: -1% (inactive) | fold change [10, 17]: 0.873 (inactive) | fold change [10, 18]: 1.12 | cell count [10, 19]: 8510 | cell count [10, 20]: 9750 | z-score [12, 21]: 0.178 (inactive) | z-score [12, 22]: 0.46

OCc1ccccn1
nuclear beta-catenin stimulation ([2]; at 10 µM): -1% (inactive) | nuclear beta-catenin stimulation ([2]; stimulation, at 2 µM): 0.3% | insulin secretion stimulation [3]: 0% (inactive) | viability decrease [4]: 4.8% (inactive) | tube area decrease [5]: -15.2% (inactive) | GLP1 secretion stimulation [6]: -2.9% (inactive) | inhibition of viability [7]: -23.7% (inactive) | viability decrease (inhibition) [8]: 30.6% (active) | viability decrease (inhibition) [9]: -10.2% (inactive) | fold change [10, 17]: 0.898 (inactive) | fold change [10, 18]: 0.701 | cell count [10, 19]: 8220 | cell count [10, 20]: 9160 | remaining NAD [15]: 10 nM (inactive)

CCc1cccc(CC)c1NC(=O)CN(CC(=O)O)CC(=O)O
fluorescence slope change [13]: -10% (inactive) | survival [14]: 10.9 (inactive) | parasite load remaining [1]: 77.8% (inactive) and 89.7% (inactive) | viability [1]: 111% and 80.2% | nuclear beta-catenin stimulation ([2]; at 10 µM): -0.2% (inactive) | nuclear beta-catenin stimulation ([2]; stimulation, at 2 µM): 0.2% | insulin secretion stimulation [3]: -1.7% (inactive) | viability decrease [4]: -8.7% (inactive) | tube area decrease [5]: 7.4% (inactive) | GLP1 secretion stimulation [6]: -0.1% (inactive) | inhibition of viability [7]: 12% (inactive) | viability decrease (inhibition) [8]: 39.7% (inactive) | viability decrease (inhibition) [9]: 1.77% (inactive) | fold change [10, 17]: 0.877 (inactive) | fold change [10, 18]: 1.63 | cell count [10, 19]: 9160 | cell count [10, 20]: 10400 | z-score [12, 21]: 0.304 (inactive) | z-score [12, 22]: 0.0436
